Measurements taken from PubChem BioAssay AID1159580 (chemical genetic matrix, 2015).
The campaign covered roughly 5,500 compounds. About 2,000 (36%) were called active. Another 18% or so got no clear call; they are omitted. No stated cut-off is given here; in the data, active means normalized growth mostly below about 0.91 (no sharp cut-off); inconclusive means no clear call, values can overlap the other calls; inactive means mostly above about 0.92. Some of the results follow.

Assay: chemical genetic growth profiling, strain panel (AID 1159580);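 further: tested at 20 µM; growth read once vehicle control cultures reached saturation at 30 °C; 1 = growth at the plate median or of vehicle wells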
Conditions: S. cerevisiae deletion strains, growth OD

Measured: normalized growth

O=c1c(O)c(-c2ccc(O)c(O)c2)oc2c(O[C@@H]3O[C@H](CO)[C@H](O)[C@@H](O)[C@H]3O)c(O)cc(O)c12
inactive: locus YAL021C, strain ccr4, stronger effect = lower value 1.01 | locus YAL026C, strain drs2, stronger effect = lower value 1.03 | locus YAL030W, strain snc1, stronger effect = lower value 1.01 | locus YBL061C, strain skt5, stronger effect = lower value 1.01 | locus YBR009C, strain hhf1, stronger effect = lower value 1.02 | locus YBR023C, strain chs3, stronger effect = lower value 1.03 | locus YBR171W, strain sec66, stronger effect = lower value 1.02 | locus YBR231C, strain swc5, stronger effect = lower value 1.01 | locus YBR279W, strain paf1, stronger effect = lower value 1.01 | locus YCL011C, strain gbp2, stronger effect = lower value 1.03 | locus YCL016C, strain dcc1, stronger effect = lower value 1.02 | locus YCL061C, strain MRC1, stronger effect = lower value 1 | locus YCL069W, strain vba3, stronger effect = lower value 1.03 | locus YCR088W, strain abp1, stronger effect = lower value 1 | locus YDL005C, strain med2, stronger effect = lower value 1 | locus YDL040C, strain nat1, stronger effect = lower value 1.01 | locus YDR001C, strain nth1, stronger effect = lower value 1.02 | locus YDR069C, strain doa4, stronger effect = lower value 1.03 | locus YDR137W, strain rgp1, stronger effect = lower value 0.988 | locus YDR159W, strain sac3, stronger effect = lower value 0.997 | locus YDR195W, strain ref2 0.965 | locus YDR297W, strain sur2, stronger effect = lower value 1.03 | locus YDR334W, strain swr1, stronger effect = lower value 1.02 | locus YDR335W, strain msn5, stronger effect = lower value 1.02 | locus YDR392W, strain spt3, stronger effect = lower value 0.978 | locus YEL003W, strain gim4, stronger effect = lower value 1.02 | locus YEL037C, strain rad23, stronger effect = lower value 1.01 | locus YEL061C, strain CIN8 (second series), stronger effect = lower value 1.03 | locus YER015W, strain faa2, stronger effect = lower value 1 | locus YER016W, strain bim1, stronger effect = lower value 1.01 | locus YER111C, strain swi4, stronger effect = lower value 1.01 | locus YER155C, strain BEM2 (second series), stronger effect = lower value 1.04 | locus YFR010W, strain ubp6, stronger effect = lower value 1.01 | locus YGL167C, strain pmr1, stronger effect = lower value 1.02 | locus YGL173C, strain kem1, stronger effect = lower value 1.02 | locus YGL227W, strain vid30, stronger effect = lower value 0.999 | locus YGL240W, strain doc1, stronger effect = lower value 1.01 | locus YGL253W, strain hxk2, stronger effect = lower value 1.02 | locus YHR013C, strain ard1, stronger effect = lower value 1.02 | locus YHR027C, strain rpn1, stronger effect = lower value 0.998 | locus YHR030C, strain SLT2, stronger effect = lower value 0.895 | locus YHR079C, strain IRE1, stronger effect = lower value 0.886 | locus YHR142W, strain chs7, stronger effect = lower value 1.04 | locus YJL092W, strain hpr5, stronger effect = lower value 1.01 | locus YJL095W, strain BCK1 (second series), stronger effect = lower value 1.01 | locus YJL095W, strain BCK1, stronger effect = lower value 0.895 | locus YJL115W, strain asf1, stronger effect = lower value 1 | locus YJL129C, strain trk1, stronger effect = lower value 1 | locus YJL154C, strain vps35, stronger effect = lower value 1.02 | locus YJL164C, strain tpk1, stronger effect = lower value 1.03 | locus YJL166W, strain qcr8, stronger effect = lower value 1.04 | locus YJL187C, strain SWE1, stronger effect = lower value 1.03 | locus YJR066W, strain TOR1, stronger effect = lower value 0.914 | locus YKL160W, strain elf1, stronger effect = lower value 1 | locus YKR026C, strain gcn3, stronger effect = lower value 1.01 | locus YKR091W, strain srl3, stronger effect = lower value 1.02 | locus YLL001W, strain dnm1, stronger effect = lower value 0.989 | locus YLL026W, stronger effect = lower value 1.01 | locus YLL041C, strain sdh2, stronger effect = lower value 1.02 | locus YLR027C, strain aat2, stronger effect = lower value 1.03 | locus YLR221C, strain rsa3, stronger effect = lower value 1 | locus YLR258W, strain gsy2, stronger effect = lower value 1.01 | locus YLR262C, strain YPT6 (second series), stronger effect = lower value 1.06 | locus YLR320W, strain mms22, stronger effect = lower value 1.01 | locus YLR342W, strain FKS1, stronger effect = lower value 1.02 | locus YLR357W, strain rsc2, stronger effect = lower value 0.988 | locus YLR370C, strain arc18, stronger effect = lower value 1.02 | locus YLR384C, strain iki3, stronger effect = lower value 1 | locus YML120C, strain ndi1, stronger effect = lower value 1.01 | locus YMR058W, strain fet3, stronger effect = lower value 1.01 | locus YMR125W, strain sto1, stronger effect = lower value 1 | locus YMR129W, stronger effect = lower value 1.01 | locus YMR205C, strain PFK2, stronger effect = lower value 1.02 | locus YMR231W, strain pep5, stronger effect = lower value 1 | locus YNL071W, strain lat1, stronger effect = lower value 1.03 | locus YNL183C, strain NPR1, stronger effect = lower value 0.913 | locus YNL209W, strain ssb2, stronger effect = lower value 1.02 | locus YNL248C, strain rpa49, stronger effect = lower value 0.988 | locus YNL322C, strain KRE1 (second series), stronger effect = lower value 1 | locus YNR049C, strain mso1, stronger effect = lower value 1.02 | locus YOR001W, strain rrp6, stronger effect = lower value 1.01 | locus YOR070C, strain gyp1, stronger effect = lower value 1.01 | locus YOR080W, strain dia2, stronger effect = lower value 1.01 | locus YOR083W, strain WHI5, stronger effect = lower value 1.03 | locus YOR106W, strain vam3, stronger effect = lower value 1.01 | locus YOR231W, strain MKK1, stronger effect = lower value 0.91 | locus YOR265W, strain rbl2, stronger effect = lower value 1.04 | locus YOR270C, strain vph1, stronger effect = lower value 1.11 | locus YOR290C, strain snf2, stronger effect = lower value 1.03 | locus YPL051W, strain arl3, stronger effect = lower value 1.01 | locus YPL078C, strain atp4, stronger effect = lower value 1.01 | locus YPL106C, strain sse1, stronger effect = lower value 0.971 | locus YPL240C, strain hsp82, stronger effect = lower value 1.02 | locus YPL256C, strain CLN2, stronger effect = lower value 0.868
active: locus YLR113W, strain HOG1, stronger effect = lower value 0.834
